# Measurements as given in publication PMC8384837, “Expanding the binding specificity for RNA recognition by a PUF domain”.
# Target: PUM1 PUF domain R4-NNV (Homo sapiens, UniProt Q14671 828-1176, H972N;Q975V)
# Experiment: yeast three-hybrid, YBZ-1, SC-Leu-His + 0.5 mM 3-AT, 4 days
# Conditions: tags: N-Gal4 AD-HA kept; label: inside an RPR1-promoter hybrid RNA with tandem MS2 sites; ssRNA
# Outline: (§1)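 The interaction score is the log change in how often each variant appears, from input to selection. Frequencies came from PCR-amplified, Illumina-sequenced repeat regions of Pumilio-1 PUF domain libraries grown in strain YBZ-1 (LexA–MS2 coat fusion, HIS3 reporter) alongside matching RNA elements. Input plates were SC-Leu and selection plates were SC-Leu-His + 0.5 mM 3-AT, each for four days, and the log2 calculation used a pseudocount of 1 where a variant was absent.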
# Chain of PUM1 PUF domain R4-NNV (Q14671 828-1176 H972N/Q975V): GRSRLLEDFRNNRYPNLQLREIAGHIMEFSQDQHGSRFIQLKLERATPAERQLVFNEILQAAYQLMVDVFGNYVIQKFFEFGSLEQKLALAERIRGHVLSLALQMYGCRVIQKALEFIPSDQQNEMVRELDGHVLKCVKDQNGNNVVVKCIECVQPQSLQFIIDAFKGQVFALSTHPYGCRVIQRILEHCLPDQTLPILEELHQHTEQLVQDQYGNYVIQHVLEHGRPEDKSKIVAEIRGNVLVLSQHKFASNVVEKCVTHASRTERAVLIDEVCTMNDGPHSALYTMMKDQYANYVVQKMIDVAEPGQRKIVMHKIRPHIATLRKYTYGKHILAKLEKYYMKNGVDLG
row,Sequence,binding signal
1,GGCUAGAACUAGUGGAUCCCCCGGCGCCCGGCGGCUCGAGCCCGGGUAAGUGUAUAUAGUCUGCAUGCCGCCGGGCGCCAUGCCUGCAGGUCGACUCUAGAAAACAUG,3.42 log2 enrichment (interaction score)
2,GGCUAGAACUAGUGGAUCCCCCGGCGCCCGGCGGCUCGAGCCCGGGUAAGUGUACAUAGUCUGCAUGCCGCCGGGCGCCAUGCCUGCAGGUCGACUCUAGAAAACAUG,2.48 log2 enrichment (interaction score)
3,GGCUAGAACUAGUGGAUCCCCCGGCGCCCGGCGGCUCGAGCCCGGGUAAGUGUAAAUAGUCUGCAUGCCGCCGGGCGCCAUGCCUGCAGGUCGACUCUAGAAAACAUG,1.31 log2 enrichment (interaction score)

# Target: PUM1 PUF domain R4-PYC (Homo sapiens, UniProt Q14671 828-1176, N971P;H972Y;Q975C)
# Experiment: as above
# Conditions: tags: N-Gal4 AD-HA kept; label: inside an RPR1-promoter hybrid RNA with tandem MS2 sites; ssRNA
# Outline: as §1
# Chain of PUM1 PUF domain R4-PYC (Q14671 828-1176 N971P/H972Y/Q975C): as the sequence (Q14671 828-1176 H972N/Q975V) above, with N144P, N145Y, V148C counted along it
row,Sequence,binding signal
1,GGCUAGAACUAGUGGAUCCCCCGGCGCCCGGCGGCUCGAGCCCGGGUAAGUGUAUAUAGUCUGCAUGCCGCCGGGCGCCAUGCCUGCAGGUCGACUCUAGAAAACAUG,7.49 log2 enrichment (interaction score)
2,GGCUAGAACUAGUGGAUCCCCCGGCGCCCGGCGGCUCGAGCCCGGGUAAGUGUACAUAGUCUGCAUGCCGCCGGGCGCCAUGCCUGCAGGUCGACUCUAGAAAACAUG,6.68 log2 enrichment (interaction score)
3,GGCUAGAACUAGUGGAUCCCCCGGCGCCCGGCGGCUCGAGCCCGGGUAAGUGUAAAUAGUCUGCAUGCCGCCGGGCGCCAUGCCUGCAGGUCGACUCUAGAAAACAUG,7.66 log2 enrichment (interaction score)

# Target: PUM1 PUF domain R4-VPG (Homo sapiens, UniProt Q14671 828-1176, N971V;H972P;Q975G)
# Experiment: as above
# Conditions: tags: N-Gal4 AD-HA kept; label: inside an RPR1-promoter hybrid RNA with tandem MS2 sites; ssRNA
# Outline: as §1
# Chain of PUM1 PUF domain R4-VPG (Q14671 828-1176 N971V/H972P/Q975G): as the sequence (Q14671 828-1176 H972N/Q975V) above, with N144V, N145P, V148G counted along it
row,Sequence,binding signal
1,GGCUAGAACUAGUGGAUCCCCCGGCGCCCGGCGGCUCGAGCCCGGGUAAGUGUAUAUAGUCUGCAUGCCGCCGGGCGCCAUGCCUGCAGGUCGACUCUAGAAAACAUG,2.52 log2 enrichment (interaction score)
2,GGCUAGAACUAGUGGAUCCCCCGGCGCCCGGCGGCUCGAGCCCGGGUAAGUGUACAUAGUCUGCAUGCCGCCGGGCGCCAUGCCUGCAGGUCGACUCUAGAAAACAUG,2.82 log2 enrichment (interaction score)
3,GGCUAGAACUAGUGGAUCCCCCGGCGCCCGGCGGCUCGAGCCCGGGUAAGUGUAAAUAGUCUGCAUGCCGCCGGGCGCCAUGCCUGCAGGUCGACUCUAGAAAACAUG,3.14 log2 enrichment (interaction score)

# Target: PUM1 PUF domain R4-GRC (Homo sapiens, UniProt Q14671 828-1176, N971G;H972R;Q975C)
# Experiment: as above
# Conditions: tags: N-Gal4 AD-HA kept; label: inside an RPR1-promoter hybrid RNA with tandem MS2 sites; ssRNA
# Outline: as §1
# Chain of PUM1 PUF domain R4-GRC (Q14671 828-1176 N971G/H972R/Q975C): as the sequence (Q14671 828-1176 H972N/Q975V) above, with N144G, N145R, V148C counted along it
row,Sequence,binding signal
1,GGCUAGAACUAGUGGAUCCCCCGGCGCCCGGCGGCUCGAGCCCGGGUAAGUGUAUAUAGUCUGCAUGCCGCCGGGCGCCAUGCCUGCAGGUCGACUCUAGAAAACAUG,2.46 log2 enrichment (interaction score)
2,GGCUAGAACUAGUGGAUCCCCCGGCGCCCGGCGGCUCGAGCCCGGGUAAGUGUACAUAGUCUGCAUGCCGCCGGGCGCCAUGCCUGCAGGUCGACUCUAGAAAACAUG,0.93 log2 enrichment (interaction score)
3,GGCUAGAACUAGUGGAUCCCCCGGCGCCCGGCGGCUCGAGCCCGGGUAAGUGUAAAUAGUCUGCAUGCCGCCGGGCGCCAUGCCUGCAGGUCGACUCUAGAAAACAUG,4.62 log2 enrichment (interaction score)

# Target: PUM1 PUF domain R5-GRA (Homo sapiens, UniProt Q14671 828-1176, C1007G;Q1011A)
# Experiment: as above
# Conditions: tags: N-Gal4 AD-HA kept; label: inside an RPR1-promoter hybrid RNA with tandem MS2 sites; ssRNA
# Outline: as §1
# Chain of PUM1 PUF domain R5-GRA (Q14671 828-1176 C1007G/Q1011A): as the sequence (Q14671 828-1176 H972N/Q975V) above, with N145H, V148Q, C180G, Q184A counted along it
row,Sequence,binding signal
1,GGCUAGAACUAGUGGAUCCCCCGGCGCCCGGCGGCUCGAGCCCGGGUAAGUGUUAAUAGUCUGCAUGCCGCCGGGCGCCAUGCCUGCAGGUCGACUCUAGAAAACAUG,2.93 log2 enrichment (interaction score)
2,GGCUAGAACUAGUGGAUCCCCCGGCGCCCGGCGGCUCGAGCCCGGGUAAGUGUGAAUAGUCUGCAUGCCGCCGGGCGCCAUGCCUGCAGGUCGACUCUAGAAAACAUG,1.36 log2 enrichment (interaction score)
3,GGCUAGAACUAGUGGAUCCCCCGGCGCCCGGCGGCUCGAGCCCGGGUAAGUGUAAAUAGUCUGCAUGCCGCCGGGCGCCAUGCCUGCAGGUCGACUCUAGAAAACAUG,2.95 log2 enrichment (interaction score)
